ERK EGF block = inhibitors of EGF-stimulated ERK signaling pathway; hit rate 0.41% among 130,000; Potency, µM (top dose mostly 11.5 µM), for inactives: top-dose activity change, negative = inhibition, most hits filed as inhibitors; HEK293-V1b, EGF-stimulated phospho-ERK AlphaScreen; active means well fitted inhibition curve with a large enough effect;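 further: plate controls were stimulated vehicle wells for no effect and unstimulated vehicle basal for full effect; nearly all actives have a fitted effect of over 55% in size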
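HEK293 cells stably expressing V1b receptor, serum-reduced (1% FBS) overnight, got compound for 30 min at 37C, then 25 nM EGF for 5 min. Lysate phospho-ERK read by AlphaScreen SureFire; AC50 from Hill fits.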
Starred values were filed as active, the others as inactive; [ ] = remark or other dose. The sample as a whole holds a higher share of hits than the screen did. Potency means the concentration at half of the fitted maximal effect.

`CC1(C)O[C@H]2C[C@@H]3[C@H]4CCC5=CC(=O)CC[C@@]5(C)[C@]4(F)[C@@H](O)C[C@@]3(C)[C@@]2(C(=O)CCl)O1` gave ERK EGF block -3%[25.7 µM].
COc1ccc(Nc2c([N+](=O)[O-])ccc3c2=NC2(CCCCC2)N=3)cc1 was read as ERK EGF block 14µM*.
For Clc1ccccc1-c1ncc2ccccn12 the results were ERK EGF block -1%.
O=C(O)c1ccc(Nc2ncnc3scc(-c4ccccc4)c23)cc1 was read as ERK EGF block -10%.
COc1ccc(/C=N/NC(=O)c2cccnc2)cc1COc1ccc([N+](=O)[O-])cc1 was read as ERK EGF block 22µM*.
Screening COc1ccc2c(c1)O[C@@H](c1cccc(C(F)(F)F)c1)[C@H](OC(=O)NS(=O)(=O)c1ccc(F)cc1)C2=O returned ERK EGF block -2%.
CCCOc1ccc(/C=N/Nc2ccccc2[N+](=O)[O-])c(OCCC)c1 was read as ERK EGF block 11µM*.
For O=c1c(-c2cccs2)nc2cnc(Oc3cccc(Cl)c3)nc2n1C1CC1 the results were ERK EGF block -3%.
`COc1ccc(-c2nc(-c3ccccc3)c(NC(C)(C)C)o2)cc1` gave ERK EGF block -14%.
Screening N=S(=O)(O)Cc1noc2ccccc12 returned ERK EGF block 16%.
Screening CC(=O)N1CCC2(CC1)CCN(c1ccccn1)CC2 returned ERK EGF block 3%.
CCOC(=O)CNC(=O)O[C@@H]1Cc2cc(OC)ccc2O[C@H]1c1cccc(OC)c1 was read as ERK EGF block -18%.
Cc1ccc(NC(=O)CC(=O)c2ccc([N+](=O)[O-])cc2)cc1S(=O)(=O)Nc1cccc(Cl)c1 was read as ERK EGF block 18%.
For CC[C@H]1C2=C3C(CC[C@H]4C(OCc5ccc(F)cc5C(F)(F)F)OC[C@](C)([C@@H]34)N(C(=O)OC(C)(C)C)C2)C(COC)C1COC (stereo not given in full) the results were ERK EGF block -2%.
Clc1cncc(Cl)c1NNc1c2ccccc2nc2ccccc12 was read as ERK EGF block 13µM*.
`O=c1c(O)cc(C2Oc3cc(O)cc(O)c3CC2O)cc2c(C3Oc4cc(O)cc(O)c4CC3O)cc(O)c(O)c12` (stereo not given) gave ERK EGF block 26%.
CCCC(=O)Nc1nc(CC(=O)OCC)cs1 was read as ERK EGF block 3%.
For CCn1c(SCC#N)nc2ccccc2c1=O the results were ERK EGF block 8%[57.5 µM].
Screening COc1ccc2c(c1)c(C(=O)CN1CCN(Cc3ccccc3)CC1)c(C)n2C returned ERK EGF block -5%[57.5 µM].
O=C1/C(=C/c2ccncc2)CCC/C1=C\c1ccncc1 was read as ERK EGF block 22µM*.
For COc1ccc(C(=O)/C=C/c2ccc(O)cc2)cc1 the results were ERK EGF block -3%[57.5 µM].
Screening C[C@@]12C=CC(=O)C=C1CC[C@H]1[C@H]3CC[C@](O)(C(=O)CO)[C@]3(C)CC(=O)[C@@H]12 returned ERK EGF block -1%[25.7 µM].
For COc1cc(/C=N/Nc2nc(-c3ccc(S(=O)(=O)N(C)C)cc3)cs2)ccc1O the results were ERK EGF block 8.9µM*.
For O=C(NCCCc1nc2ccccc2[nH]1)c1ccc(F)cc1 the results were ERK EGF block 1%.
Screening Cc1nc(N2CCOCC2)c2nc(-c3ccccc3)n(CCN3CCCC3)c2n1 returned ERK EGF block -4%.
Screening CCOC(=O)c1c(NC(=O)c2ccc(C)cc2)sc2c1CC(C)(C)NC2(C)C returned ERK EGF block 0%[57.5 µM].
`COc1cc2cc3c4cc(OC)c(OC)cc4cc[n+]3c(C)c2cc1OC` gave ERK EGF block 4%.
For O=C1c2ccccc2C(=O)c2c(Nc3ccc(CCO)cc3)ccc(O)c21 the results were ERK EGF block 14µM*.
`O=[N+]([O-])c1ccc(N/N=C2\CC3CC=CC23)c([N+](=O)[O-])c1` (stereo not given) gave ERK EGF block 14µM*.
For CC(=O)CC(C)(C)S(=O)(=O)c1ccc(Oc2ccc(S(=O)(=O)C(C)(C)CC(C)=O)cc2)cc1 the results were ERK EGF block -9%.
Screening CCCn1c(=O)c(C)cn2nc(N)nc12 returned ERK EGF block -12%.
For COc1ccc(S(=O)(=O)N2CCCC2)c(Cl)c1Cl the results were ERK EGF block 2%.
For CCCONC(=O)Nc1ccccc1[N+](=O)[O-] the results were ERK EGF block 4%.
Screening CCCCCCCCCCCCCCCCCCOC[C@@H](O)COP(=O)([O-])OCC[N+](C)(C)C returned ERK EGF block -8%.
`C[C@@H](C1[C@@H](O)CC2C3C=CC4C[C@@H](O)CC[C@]4(C)[C@H]3CC[C@@]21C)[C@@H]1CCCCN1` (stereo not given in full) gave ERK EGF block 3%.
`O=C(/C=C/c1ccco1)Nc1nc(-c2ccccc2)cs1` gave ERK EGF block 25µM*.
Screening N[C@@H]1CCN(O)C1=O returned ERK EGF block -3%.
CC[N+](CC)(CC)CC[C@](O)(c1ccccc1)C1CCCCC1 was read as ERK EGF block 0%[25.7 µM].
CC1=NN(c2cccc(C(=O)O)c2)C(=O)/C1=C\C=C\c1ccco1 was read as ERK EGF block 2%.
`N#C/C(=C/c1ccco1)C(N)=S` gave ERK EGF block -7%[57.5 µM].
Screening CC1=NN(c2ccccc2)C(=O)/C1=C/c1c(O)n(-c2ccc(F)cc2)[nH]c1=O returned ERK EGF block 0%.
Screening O=C(Nc1cccc(F)c1)N1CC2(CCN(C(=O)c3cccc(F)c3)CC2)C1 returned ERK EGF block 0%.
`Cc1ccc(C2CC(=O)C=C(Nc3ccc(Cl)cc3)C2)cc1` (stereo not given) gave ERK EGF block 2%.
Screening O=C1CCC/C1=C\c1ccccc1 returned ERK EGF block -8%.
Screening CCN(CC)[C@@H](C)CN1c2ccccc2Sc2ccccc21 returned ERK EGF block 5%[25.7 µM].
For C(=N\Nc1nc(-c2ccccc2)cs1)/c1ccncc1 the results were ERK EGF block -3%.
For Oc1ccc2ccccc2c1CN1CCN(c2ccccc2F)CC1 the results were ERK EGF block 0%.
Cc1ccc(Nc2ncnc3ccccc23)cc1 was read as ERK EGF block 25µM*.
For CC1(C)Cc2c(c(N3CCOCC3)nc3sc(C(=O)N4CCCCC4)c(N)c23)CO1 the results were ERK EGF block -1%.
Screening COc1ccc(Nc2ncnc3ccc([N+](=O)[O-])cc23)c(OC)c1 returned ERK EGF block 1%.
N[C@@H](C(=O)O)c1cc(O)ccc1Cl was read as ERK EGF block -5%.
Oc1ccc2ccccc2c1N=Nc1ccccc1F was read as ERK EGF block 14µM*.
Screening C[C@H](NC(=O)c1[nH]cnc1C(=O)Nc1ccc(CNC(=O)OC(C)(C)C)cc1)C(=O)OCc1ccccc1 returned ERK EGF block 32µM*.

Screening data (PubChem BioAssay)
